The record followed here is the supplement of paper PMC9492666.

Counter-ions that a name gives are not always drawn.

For experiment [1], the system named is HCC1937. Put plainly: relative cell viability, compound + RSL3, vs DMSO (fraction of DMSO control); higher = less growth inhibition. As to conditions: 72 h.
The test system of experiment [2] is MDA-MB-231. The experiment is described as above. As to conditions: 72 h.
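Also: breast cancer cell viability read out with the CCK-8 kit after co-treatment of each compound with the ferroptosis inducer RSL3.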

For `CC(C)n1c(/C=C/C(O)CC(O)CC(=O)O)c(-c2ccc(F)cc2)c2ccccc21` (centres undefined) [Fluvastatin sodium salt] + COC(=O)c1ccc([C@H]2c3[nH]c4ccccc4c3C[C@H](C(=O)OC)N2C(=O)CCl)cc1 [RSL3], the values for the relative cell viability in experiment [1] and in experiment [2] were 0.504 and 0.547, respectively.

`O=C(O)c1c[nH]c2cc(Cl)c(-c3ccc(C4(O)CCC4)cc3)cc12` + COC(=O)c1ccc([C@H]2c3[nH]c4ccccc4c3C[C@H](C(=O)OC)N2C(=O)CCl)cc1 [RSL3]: the relative cell viability in experiment [1] and in experiment [2] was 0.572 throughout.

In the case of `CN(CCOc1ccc(CC2SC(=O)NC2=O)cc1)c1ccccn1` (centres undefined) [Rosiglitazone maleate] + COC(=O)c1ccc([C@H]2c3[nH]c4ccccc4c3C[C@H](C(=O)OC)N2C(=O)CCl)cc1 [RSL3], the relative cell viability worked out at 0.758 in experiment [1] and 0.516 in experiment [2].

In the case of `C[C@@H]1OCC2(CCN(c3cnc(Sc4ccnc(N)c4Cl)c(N)n3)CC2)[C@@H]1N` + COC(=O)c1ccc([C@H]2c3[nH]c4ccccc4c3C[C@H](C(=O)OC)N2C(=O)CCl)cc1 [RSL3], the values for the relative cell viability in experiment [1] and in experiment [2] were 0.378 and 0.71, respectively.

As for `Cc1nc2c([nH]1)c(=O)n(C)c(=O)n2Cc1ccco1` [Furafylline] + COC(=O)c1ccc([C@H]2c3[nH]c4ccccc4c3C[C@H](C(=O)OC)N2C(=O)CCl)cc1 [RSL3], the relative cell viability in experiment [1] turned out to be 0.399; in experiment [2] it was 0.596.

Take `COc1ccc(-n2c(SCCCN3C(=O)c4cccc5cccc(c45)C3=O)nnc2-c2ccncc2)cc1` + COC(=O)c1ccc([C@H]2c3[nH]c4ccccc4c3C[C@H](C(=O)OC)N2C(=O)CCl)cc1 [RSL3]: the relative cell viability in experiment [1] was determined as 0.324; in experiment [2], 0.56.

Take `COc1ccc(N(C(=O)Nc2c(C)cccc2C)c2cc(Nc3ccc(N4CCN(C)CC4)cc3)ncn2)c(OC)c1` + COC(=O)c1ccc([C@H]2c3[nH]c4ccccc4c3C[C@H](C(=O)OC)N2C(=O)CCl)cc1 [RSL3]: the relative cell viability in experiment [1] was determined as 0.624; in experiment [2], 0.576.

As to `c1ccc([C@H]2CN3CCSC3=N2)cc1` [Levamisole hydrochloride] + COC(=O)c1ccc([C@H]2c3[nH]c4ccccc4c3C[C@H](C(=O)OC)N2C(=O)CCl)cc1 [RSL3], the values for the relative cell viability in experiment [1] and in experiment [2] were 0.704 and 0.53, respectively.

Regarding `CC1CC(OC(=O)C(O)c2ccccc2)CC(C)(C)C1` (centres undefined) [Cyclandelate] + COC(=O)c1ccc([C@H]2c3[nH]c4ccccc4c3C[C@H](C(=O)OC)N2C(=O)CCl)cc1 [RSL3], the relative cell viability in experiment [1] was determined as 0.808; in experiment [2] it was 0.638.

With `CCOC(=O)N1c2ccc(C(F)(F)F)cc2[C@@H](N(Cc2cc(C(F)(F)F)cc(C(F)(F)F)c2)C(=O)OC)C[C@H]1CC` [Torcetrapib] + COC(=O)c1ccc([C@H]2c3[nH]c4ccccc4c3C[C@H](C(=O)OC)N2C(=O)CCl)cc1 [RSL3], the relative cell viability in experiment [1] was found to be 0.642; in experiment [2], 0.458.

As to `CCCc1c(OCCCOc2ccc(OCC(=O)O)cc2)ccc(C(C)=O)c1O` + COC(=O)c1ccc([C@H]2c3[nH]c4ccccc4c3C[C@H](C(=O)OC)N2C(=O)CCl)cc1 [RSL3], the relative cell viability in experiment [1] came out at 0.556; in experiment [2], 0.757.

Regarding `COc1cc(N2CCN(C)CC2)ccc1Nc1ncc2c(n1)N(C)c1ccccc1C(=O)N2` + COC(=O)c1ccc([C@H]2c3[nH]c4ccccc4c3C[C@H](C(=O)OC)N2C(=O)CCl)cc1 [RSL3], the relative cell viability in experiment [1] stood at 0.213; in experiment [2], 0.375.

Take `Cc1ccc(C)c(OCCCC(C)(C)C(=O)O)c1` [Gemfibrozil] + COC(=O)c1ccc([C@H]2c3[nH]c4ccccc4c3C[C@H](C(=O)OC)N2C(=O)CCl)cc1 [RSL3]: the results for the relative cell viability in experiment [1] and in experiment [2] were 0.631 and 0.523, respectively.

On to `C[C@@H](Nc1nc(N[C@H](C)C(F)(F)F)nc(-c2cccc(Cl)n2)n1)C(F)(F)F` [Vorasidenib] + COC(=O)c1ccc([C@H]2c3[nH]c4ccccc4c3C[C@H](C(=O)OC)N2C(=O)CCl)cc1 [RSL3], for which the relative cell viability in experiment [1] amounted to 0.409; in experiment [2] it was 0.595.

On to `COC(=O)N(CC(=O)O)Cc1cccc(OCc2nc(-c3ccc(Cl)cc3)oc2C)c1` + COC(=O)c1ccc([C@H]2c3[nH]c4ccccc4c3C[C@H](C(=O)OC)N2C(=O)CCl)cc1 [RSL3], for which the relative cell viability in experiment [1] is 0.538; in experiment [2] it was 0.709.

Consider `NC(N)=NN=Cc1cccc(Cl)c1Cl` [Raphin1] + COC(=O)c1ccc([C@H]2c3[nH]c4ccccc4c3C[C@H](C(=O)OC)N2C(=O)CCl)cc1 [RSL3], for which the relative cell viability in experiment [1] amounted to 0.289; in experiment [2], 0.626.

On to `CC(C)=CCC[C@](C)(O[C@@H]1O[C@H](CO)[C@@H](O)[C@H](O)[C@H]1O)[C@H]1CC[C@]2(C)[C@@H]1[C@H](O)C[C@@H]1[C@@]3(C)CC[C@H](O[C@@H]4O[C@H](CO)[C@@H](O)[C@H](O)[C@H]4O[C@@H]4O[C@H](CO)[C@@H](O)[C@H](O)[C@H]4O)C(C)(C)[C@@H]3CC[C@]12C` [Ginsenoside Rd] + COC(=O)c1ccc([C@H]2c3[nH]c4ccccc4c3C[C@H](C(=O)OC)N2C(=O)CCl)cc1 [RSL3], for which the relative cell viability is 0.616 in experiment [1] and 0.478 in experiment [2].
